# High-throughput results from PubChem.
# Hits are enriched below; roughly 5.2% of the tested compounds scored in any of these assays.
# Tau fluor counter = counter-screen for tau fibril formation inhibitors; tau K18 P301L Alexa594 fluorescence, heparin fibrillization; Potency, µM (top dose mostly 57.7 µM); hit rate 0.93% among 280,000; note: nearly all actives have a fitted effect of over 55% in size
#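 Human tau K18 P301L (15 uM unlabeled, 0.24 uM Alexa 594-labeled) in 100 mM sodium acetate pH 7 with 20 uM heparin, 6 hr at 37 C. ThT 30 uM added, 1 hr ambient; Alexa 594 FP and total fluorescence read at 555/632 nm.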
# Sfp PPTase inh = Sfp phosphopantetheinyl transferase inhibition; AID 1490; Biochemical Sfp PPTase activity, qHTS; hit rate 3.5% among 310,000; Potency, µM, actives largely listed as inhibitors; Q9F4F7;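 note: the enzyme is Sfp with the accession as filed and its product quenches rhodamine fluorescence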
#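 Reaction rates are the 30-min fluorescence difference (ex 525, em 598 nm) in wells containing 15 nM Sfp, 5 uM rhodamine-CoA and 12.5 uM BHQ-2-YbbR at pH 7.6 with 10 mM MgCl2.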
# Tau fibril FP = tau fibrillization inhibition (FP); P10636; K18 P301L tau heparin fibrillization, Alexa594 FP, 6 h; Potency, µM (top dose mostly 57.7 µM), most hits filed as inhibitors; hit rate 0.39% among 280,000; note: nearly all actives have a fitted effect of over 55% in size
# Target sequence (P10636 561-689 P618L limits assumed): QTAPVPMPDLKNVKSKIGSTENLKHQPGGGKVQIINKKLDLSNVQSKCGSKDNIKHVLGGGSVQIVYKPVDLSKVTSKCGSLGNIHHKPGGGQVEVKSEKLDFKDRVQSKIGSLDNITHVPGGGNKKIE
#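 Recombinant K18 P301L […], labeled with Alexa 594 at 0.24 uM over 15 uM unlabeled; heparin inducer 20 uM final; 37 C, 6 hr; FP endpoint.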
# Tau fibril ThT = inhibitors of human tau fibril formation, thioflavin T binding. P10636. recombinant tau K18 P301L (four-repeat tau fragment), heparin-induced fibrillization, ThT fluorescence. Potency, µM (highest dose often 57.4 µM), hits mostly inhibitors. hit rate 2.1% among 270,000; note: nearly all actives have a fitted effect of over 55% in size
#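 In this qHTS, human K18 P301L tau is incubated with compound and heparin for 6 hr at 37 C, and Thioflavin T fluorescence then reports fibril load.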
# FBPA coupling cs = coupling enzyme interference in Giardia aldolase counter-screen. activity change, negative = inhibition, % at 58.2 µM, hits read low. AID 2472. coupling enzyme system counterscreen, AmpLite Red fluorescence. hit rate 0.67% among 290,000; in the data active = activity change below about -30%
#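 Compounds tested against the coupling enzymes alone at 57.5 uM final; readout was AmpLite Red fluorescence (525/598 nm) after 20 min at RT.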
# Numbers stand for hits; i = inactive; ? = inconclusive; nt = not tested or not shown; ! = a repeat was not active; [ ] = dose if it differs, or a comment. Unless noted, calls come from the whole dose curve; as a rule, active = well fitted curve in the direction sought with a large enough effect; inconclusive = small, poorly fitted or top-dose-only effect, or another doubt; inactive = no such curve, though single readings can be large; an effect the other way counts as inactive or inconclusive.
SMILES,Tau fluor counter,Sfp PPTase inh,Tau fibril FP,Tau fibril ThT,FBPA coupling cs
NCCCCCCC(O)(P(=O)(O)O)P(=O)(O)O,nt,i,nt,nt,i
CCOC(=O)N1CCN(C(=O)Nc2cccc3ccccc23)CC1,i,i,i,i,i
Cc1cc(C)n(-c2nc(N(c3ccccc3)c3ccccc3)nc(-n3nc(C)cc3C)n2)n1,i,50.1µM,?,20µM,i
Cc1ccc(NC(=O)Cn2c(=O)oc3cc(S(=O)(=O)NCc4ccccc4)ccc32)cc1,i,nt,?,i,nt
Cc1ccc(S(=O)(=O)ON2C(=O)c3cccc4cccc(c34)C2=O)cc1,i,i,i,i,i
Cc1cc(C2=NNC(=NCCc3ccccc3)SC2)c(C)n1CC1CCCO1 (stereo not given),i,50µM,i,i,i
COc1ccc2nc(SCC(C)=O)c(C#N)cc2c1,i,i,i,4.47µM,i
Cc1cccc(NS(=O)(=O)c2ccc3[nH]c4c(c3c2)CCCCCC4)c1,11µM[quencher],nt,i,i,nt
CCc1sc(N)nc1-c1ccccc1,i,79.4µM,i,?,i
CCN(CC)CCn1c(=S)[nH]c2cc3c(cc2c1=O)OCO3,i,79µM,i,i,nt
O=Cc1cn(-c2ccccc2)nc1-c1ccccc1,nt,i,nt,nt,i
Brc1ccc(N/N=C(/N=Nc2nn[nH]n2)c2ccccc2)cc1,8.91µM[quencher],i,?,4.47µM,i
NC(=O)Cc1nc(-c2ccc(F)cc2)cs1,i,i,i,i,i
COc1ccc(NC(=O)COC(=O)/C=C/C(=O)OCC(=O)Nc2ccc(OC)c(Cl)c2)cc1Cl,i,79µM,i,i,i
CC(CNC(=O)CCc1cn(Cc2ccccc2Cl)c2ccccc12)c1ccccc1 (stereo not given),i,nt,i,i,nt
COc1ccccc1-c1noc(-c2ccc(NC(C)C)c([N+](=O)[O-])c2)n1,i,nt,i,i,nt
CCOc1ccc(/C=C/c2nc(C#N)c(N3CCC(C)CC3)o2)cc1,?,nt,i,?,nt
CCC(C)CCCCC(=O)NC(CCN)C(=O)NC(C(=O)NC(CCN)C(=O)NC1CCNC(=O)C(C(C)O)NC(=O)C(CCN)NC(=O)C(CCN)NC(=O)C(CC(C)C)NC(=O)C(Cc2ccccc2)NC(=O)C(CCN)NC1=O)C(C)O (stereo not given),i,28µM,i,i,i
CCn1c(O)c(/C=N/n2cnnc2)sc1=S,i,45µM,i,?,i
CCO/C(C)=C1/SC(=S)NC1=O,i,32µM,i,nt,i
c1ccc(Nc2ccnc(Nc3ccccc3)n2)cc1,?,?,?,i,i
Cc1ccc(/C=N/n2c(-c3ccncc3)n[nH]c2=S)s1,i,63µM,i,i,i
N#Cc1ccc(N2C(=O)[C@@H]3C(C(=O)c4cnccn4)=NN[C@@H]3C2=O)cc1,i,17.8µM,i,?,i
COc1ccc(-c2cn3ccccc3n2)cc1OC,i,89.1µM,i,i,i
CCC(=O)Nc1cccc2cccnc12,i,i,i,i,i
SMILES,Tau fluor counter,Sfp PPTase inh,Tau fibril FP,Tau fibril ThT,FBPA coupling cs
CCOC(=O)N1CCC(=NNc2ccc(S(N)(=O)=O)cc2[N+](=O)[O-])CC1,i,i,i,5µM,i
COCC(=O)N(Cc1cc2ccc(C)cc2[nH]c1=O)c1ccc(C)cc1C,nt,i,nt,nt,i
C=C1c2cccc(O)c2C(O)=C2C(=O)[C@@]3(O)C(O)=C(C(N)=O)C(=O)[C@@H](N(C)C)[C@@H]3[C@@H](O)[C@H]12,nt,?,nt,nt,i
Nc1ccc(O)c2c1C(=O)c1ccccc1C2=O,i,?,i,i,i
O=c1c(S(=O)(=O)c2ccccc2)cn(Cc2ccc(F)cc2)c2cc(N3CCCC3)c(F)cc12,i,nt,i,i,nt
O=C(CSc1ccc(-c2ccccn2)nn1)Nc1ccc(F)cc1F,i,i,i,i,nt
COCc1cc(CN2CCCC(C(=O)Nc3ccc(-c4ccco4)cc3)C2)ccc1OC (stereo not given),nt,50µM,nt,nt,i
O=c1c(C/C=C/c2ccccc2)c(O)ccn1Cc1cccc(Cl)c1,i,i,?,i,i
COc1ccc(Nc2cc(C)c3cc(NC(=O)Cc4c(F)cccc4Cl)ccc3n2)cc1,7.9µM[quencher],nt,?,?,nt
Cc1cnc(NC(=O)c2cc3c(C)nn(-c4ccccc4)c3s2)s1,?,i,?,i,i
C=CC1=C2C=C(C3CC3)N(CCCOC(C)C)C=C2C(=O)C(C)(OC(=O)c2ccco2)C1=O (stereo not given),i[11.6 µM],i,i[11.6 µM],i[11.5 µM],-32
CC(C)(SC(=S)N1CCCCCC1)C(=O)O,i,79.4µM,i,i,i
O=S(=O)(/N=C(/NC(=S)Nc1ccccc1)c1ccccc1)c1ccc(Cl)cc1,nt,45µM,nt,nt,i
Cc1ccc(NC(=O)CSC2=C(C#N)C(c3ccco3)CC(=O)N2)cc1 (stereo not given),i,i,i,i,i
CCC1CN(C(=O)N2CCC(C(=O)N3CCN(c4cccc(C)c4C)CC3)CC2)c2ccccc2O1 (stereo not given),5µM[quencher],nt,i,i,nt
NS(=O)(=O)c1ccc(N/N=C/c2cn(-c3ccccc3)nc2-c2cccs2)cc1,13µM[quencher],i,i,16µM,i
CCOc1ccc(NC(=O)Cc2cccc3ccccc23)c([N+](=O)[O-])c1,i,i,i,i,i
Cc1cc(N=Nc2ccccc2)c(NCC(O)C(O)C(O)CO)cc1C (stereo not given),?,i,i,14µM,i
CN(C)CCCNc1ncnc2sc(-c3ccccc3)cc12,i,56.2µM,i,i,i
CC(C)=NNc1nc(-c2ccccc2)c(C)s1,?,56µM,i,?,i
CCOC(=O)NC(=O)CSc1cc(C)c2cc(C)cc(C)c2n1,i,45µM,i,?,i
COc1ccccc1NC(=O)c1cc2c(=O)oc3ccc(C)cc3c2s1,i,nt,?,i,nt
O=C(Nc1ccc(Cl)cc1)c1cc2c(-c3ccccc3)nn(-c3ccccc3)c2s1,i,nt,25µM,i,nt
CC(=O)O[C@H]1C(=O)[C@@]2(C)C([C@H](OC(=O)c3ccccc3)[C@]3(O)C[C@H](OC(=O)[C@H](O)[C@@H](NC(=O)c4ccccc4)c4ccccc4)C(C)=C1C3(C)C)[C@]1(OC(C)=O)CO[C@@H]1C[C@@H]2O (stereo not given in full),i,44.7µM,i,i,nt
O=C(NCCCN1CCOCC1)c1sc2cc(Cl)ccc2c1Cl,i,i,i,i,i
SMILES,Tau fluor counter,Sfp PPTase inh,Tau fibril FP,Tau fibril ThT,FBPA coupling cs
c1ccc(Nc2nc(-c3cccnc3)cs2)nc1,i,i,i,i,i
Cc1ccc(/C=C/C(=O)OCc2nc(N)nc(Nc3ccccc3C)n2)o1,i,79.4µM,i,i,i
CC(C)OC(=O)c1cccc(C(=O)O)n1,i,50µM,i,i,i
N[C@H](C(=O)O)c1ccc(O)c(C(=O)O)c1,i,20µM,i,i,i
Cc1ccc2nc(-c3ccc(Cl)c(NC(=O)COc4ccc([N+](=O)[O-])cc4)c3)oc2c1,i,nt,i,i,nt
O=C(c1cccs1)[C@@H]1[C@@H]2C(=O)N(Cc3ccc4c(c3)OCO4)C(=O)[C@@H]2C2c3ccccc3C=CN21 (stereo not given in full),?,i,?,22µM,-38
CSc1ccc(/C=C/C(=O)c2ccc(NC(=O)C(C)C)cc2)cc1,i,i,i,?,i
CC(C)C1Nc2ccc(S(N)(=O)=O)cc2C2C=CCC21 (stereo not given),?,35µM,?,20µM,i
Cc1ccccc1Oc1cc(NC(=O)Cn2cnc([N+](=O)[O-])c2)cc([N+](=O)[O-])c1,13µM[quencher],i,?,?,i
COc1ccc(NC(=O)CS(=O)(=O)c2cn(CC(=O)N3CCOCC3)c3ccccc23)cc1OC,nt,56µM,nt,nt,nt
